# Experimental data: PubChem BioAssay
# Calls of active or inactive are those of the source. Unless noted, the rule behind the calls is not given here.
# Columns and labels:
# [1] = system: XIP peptide (Xip251-270) binding; assay: small-molecule binders of XIP peptide, primary screen, biochemical, small-molecule microarray, fluorescence 635/667 nm, 0.1 µg/mL protein (AID 1182); conditions: fluorescent protein binding, 635 nm, higher = more signal, called active from +8 up or from −8 down
# XIP peptide (Xip251-270) = assay: small-molecule binders of XIP peptide, primary screen, biochemical, small-molecule microarray, fluorescence 635/667 nm, 0.5 µg/mL protein (AID 1183); conditions: small-molecule microarray binding, fluorescence 635 nm; higher = more signal
# [2] = Plasmodium falciparum growth inhibition, primary screen, strain 3D7, DAPI fluorescence, 100 nL (AID 1184);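 note: parasites grown inside human red blood cells in medium with human serum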; conditions: P. falciparum 3D7 growth, 3 d, higher = more signal
# [3] = target: Homeobox protein Hox-A13 (Mus musculus) (UniProt Q62424); assay: inhibitors of HoxA13-DNA binding, primary screen, biochemical, fluorescence polarization, labeled oligonucleotide (AID 1185); conditions: 15 min, higher = more signal, called active from +8 up or from −8 down
# Chain of Homeobox protein Hox-A13 (Mus musculus) (Q62424 whole entry, looked up): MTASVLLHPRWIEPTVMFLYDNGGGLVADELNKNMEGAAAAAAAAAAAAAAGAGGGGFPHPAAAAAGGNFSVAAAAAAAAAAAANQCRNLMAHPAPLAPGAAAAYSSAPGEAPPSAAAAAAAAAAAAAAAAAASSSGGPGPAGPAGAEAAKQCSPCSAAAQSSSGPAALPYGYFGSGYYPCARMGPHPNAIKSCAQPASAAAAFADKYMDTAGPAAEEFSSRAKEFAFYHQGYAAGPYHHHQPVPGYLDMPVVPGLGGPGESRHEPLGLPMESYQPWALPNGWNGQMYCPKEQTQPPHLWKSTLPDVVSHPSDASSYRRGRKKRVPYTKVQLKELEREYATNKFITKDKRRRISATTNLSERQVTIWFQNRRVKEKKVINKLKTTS
# [4] = inhibitors of hydroxyurea-induced Chk1 phosphorylation, primary screen, imaging, HeLa, phospho-Chk1 antibody, percent positive cells (AID 1186); conditions: hydroxyurea-induced phospho-Chk1 immunofluorescence imaging, higher = more signal
# [5] = inhibitors of hydroxyurea-induced Chk1 phosphorylation, primary screen, imaging, HeLa, phospho-Chk1 nuclear intensity (AID 1187); conditions: hydroxyurea-induced phospho-Chk1 immunofluorescence imaging, higher = more signal
Compound,composite z-score [1],composite z-score (XIP peptide (Xip251-270)),z-score [2],z-score [3],z-score [4],z-score [5]
COc1ccc(C#Cc2ccc3c(c2)[C@]2(C(=O)N3)[C@H](c3ccc(OCCO)cc3)N3[C@H](c4ccccc4)[C@H](c4ccccc4)OC(=O)[C@H]3[C@@H]2C(=O)N2CCN(c3ncccn3)CC2)cc1,-0.138 (inactive),0.0154,-1.31,1.1 (inactive),-0.246 (inactive),-0.0676 (inactive)
COC(=O)[C@@]1(Cc2ccc(F)cc2)[C@H]2c3cc(C(=O)N(C)C)n(CCSCCO)c3C[C@H]2CN1C(=O)c1ccccc1,0.235 (inactive),0.0692,-0.404,-4.76 (inactive),0.511 (inactive),0.469 (inactive)
NCCCCCCNC(=O)[C@H]1C[C@H]2C(=O)N3CCC[C@H]3C(=O)N2[C@H]1c1ccc(O)cc1,-0.118 (inactive),0.451,0.0311,-2.4 (inactive),-0.0342 (inactive),0.0369 (inactive)
O=c1c2ccc(Br)cc2nc(-c2ccccc2)n1Cc1cccc(O)c1,0.0521 (inactive),0.748,-0.772,-3.01 (inactive),-0.005 (inactive),-0.24 (inactive)
[N-]=[N+]=NCc1ccccc1[C@H]1OC(c2ccc(OCCCO)cc2)=N[C@@]1(Cc1ccccc1N=[N+]=[N-])C(=O)NCCN1CCOCC1,0.175 (inactive),0.795,-2.21,-3.06 (inactive),0.0262 (inactive),-0.0057 (inactive)
O=C1C2C=CC(C(O)c3cccc4ccccc34)N(Nc3ccccc3)C2C(=O)N1c1ccccc1 (stereo unspecified),0.179 (inactive),0.807,-0.176,-0.231 (inactive),0.107 (inactive),-0.294 (inactive)
O=C1NC(=O)C2C1C=CC(C(O)CCc1ccccc1)N2Nc1ccccn1 (stereo unspecified),0.415 (inactive),0.932,0.581,-0.354 (inactive),-0.181 (inactive),-0.426 (inactive)
COCCOC(=O)N1C(=O)[C@@]2(c3cc(C#CCNC(N)=O)ccc31)[C@H](C(N)=O)[C@H]1C(=O)O[C@H](c3ccccc3)[C@H](c3ccccc3)N1[C@@H]2c1ccc(OCCO)cc1,-0.0439 (inactive),0.549,0.101,-2.08 (inactive),0.358 (inactive),0.489 (inactive)
CC1(C)[C@@H]2CC(C(O)C3C=CC4C(=O)N(c5ccccc5)C(=O)C4N3Nc3ccccc3F)=C[C@@H]1C2 (stereo partly specified),0.572 (inactive),0.458,-0.59,-2.4 (inactive),0.498 (inactive),0.749 (inactive)
COC(=O)[C@@]1(Cc2ccc(OC)cc2)[C@H]2c3cc(C(=O)N(C)C)n(Cc4cc(C)n(C)n4)c3C[C@H]2CN1C(=O)c1ccccc1,0.254 (inactive),0.762,-1.63,-5.1 (inactive),0.53 (inactive),0.263 (inactive)
Cc1ccc(S[C@]2(C(=O)NCCN3CCOCC3)CC(=O)N(C3Cc4ccccc4C3)[C@@H]2c2ccc(CO)cc2)cc1,0.487 (inactive),0.547,-0.196,-4.63 (inactive),0.672 (inactive),1 (inactive)
COc1ccc([Si](C)(C)[C@@H]2[C@@H](CCO)O[C@]3(C(=O)N(Cc4ccccc4)c4ccc(N5C(=O)COc6ccccc65)cc43)[C@H]2C)cc1,-0.234 (inactive),0.667,-2.82,-1.89 (inactive),-1.26 (inactive),-1.47 (inactive)
COC(=O)[C@@]1(Cc2ccc(F)cc2)[C@H]2c3cc(C(=O)N(C)C)n(Cc4ccc(C)c(F)c4F)c3C[C@H]2CN1C(=O)c1ccccc1,0.365 (inactive),-0.0688,-1.13,-4.74 (inactive),-0.014 (inactive),-0.193 (inactive)
O=C(CS)NCCCCCNC(=O)[C@@H]1C[C@@H]2C(=O)N3CCC[C@H]3C(=O)N2[C@@H]1c1ccc(O)cc1,0.262 (inactive),0.716,0.924,-2.66 (inactive),0.0756 (inactive),0.0698 (inactive)
CCCC=C(CCC)[C@@H](NC(=O)Cc1ccccc1)c1ccc(C(=O)OC)cc1,0.349 (inactive),0.34,-0.958,-1.93 (inactive),0.374 (inactive),-0.309 (inactive)
Cc1ccc(S[C@]2(C(=O)NCC(C)C)CC(=O)N(C3CCCCC3)[C@@H]2c2ccc(CO)cc2I)cc1,1.4 (inactive),0.254,-1.82,-3.86 (inactive),0.263 (inactive),0.746 (inactive)

Compound,composite z-score [1],composite z-score (XIP peptide (Xip251-270)),z-score [2],z-score [3],z-score [4],z-score [5]
CN(C)CCCNC(=O)[C@@]1(Cc2ccccc2I)c2ccccc2C(=O)N(Cc2ccccc2Cl)[C@H]1c1ccc(CO)cc1,0.191 (inactive),0.774,-2.21,-0.316 (inactive),-0.022 (inactive),-0.461 (inactive)
CC(C)C[C@@H]1NC(=O)[C@@H]2C[C@H](C(=O)NCCCC[N+](C)(C)C)[C@H](c3cccc(OCCO)c3)N2C1=O,0.974 (inactive),0.0734,0.0751,-3.05 (inactive),-0.366 (inactive),-0.333 (inactive)
C=CCC(OC(C)=O)[C@@H]1[C@@H](N(Cc2ccc(-c3ccccc3)cc2)C(=O)c2cccc3ccccc23)c2cc(OCCCO)ccc2N1C(=O)c1ccc2ccccc2n1 (stereo partly specified),-0.0607 (inactive),0.328,-0.714,-1.42 (inactive),-0.606 (inactive),-0.368 (inactive)
NC(=O)NCC#Cc1ccc2c(c1)[C@]1(C(=O)N2)[C@H](c2ccc(OCCO)cc2)N2[C@H](c3ccccc3)[C@H](c3ccccc3)OC(=O)[C@H]2[C@@H]1C(=O)N1CCCCCCC1,2.2 (inactive),0.501,-0.765,-9.12 (active),-0.0375 (inactive),-0.265 (inactive)
C[N+](C)(C)CCCCCCNC(=O)[C@@H]1C[C@@H]2C(=O)NCC(=O)N2[C@@H]1c1ccc(O)cc1,0.842 (inactive),0.87,0.627,-1.98 (inactive),1.34 (inactive),0.992 (inactive)
COCCOC(=O)N1C(=O)[C@@]2(c3cc(C#CCCO)ccc31)[C@H](C(=O)N1CCc3cc(OC)c(OC)cc3C1)[C@H]1C(=O)O[C@H](c3ccccc3)[C@H](c3ccccc3)N1[C@@H]2c1ccc(OCCO)cc1,-0.608 (inactive),0.726,-2.14,3.13 (inactive),-0.148 (inactive),-0.0047 (inactive)
COCC1=C([C@H](O)CCc2ccccc2)[C@H](CO)[C@@H]2C(=O)N(C)C(=O)[C@@H]2C1,-0.328 (inactive),0.104,-0.119,-6.06 (inactive),-0.32 (inactive),-0.523 (inactive)
O=C1O[C@H](c2ccccc2)[C@H](c2ccccc2)N2[C@H]1[C@@H](C(=O)N1CCN(c3ncccn3)CC1)[C@]1(C(=O)Nc3ccc(C#CCCO)cc31)[C@H]2c1ccc(OCCO)cc1,0.756 (inactive),0.853,-1.9,-0.587 (inactive),0.177 (inactive),0.923 (inactive)
OCc1ccc(-c2cc[n+](Cc3cccc(OC(F)(F)F)c3)cc2)cc1,1.18 (inactive),0.596,-1.63,-6.13 (inactive),0.258 (inactive),0.666 (inactive)
CC(C)CCC[C@@H](C)[C@H]1CC[C@@]2(C)C3=C(CC[C@]12C)[C@@]1(C)CC[C@H](OC(=O)c2ccc(N)cc2)C(C)(C)C1CC3 (stereo partly specified),0.141 (inactive),0.132,0.0753,-1.09 (inactive),-0.516 (inactive),-0.736 (inactive)
CCCC=C(CCC)[C@@H](NS(=O)(=O)CC)c1ccccc1,-0.255 (inactive),0.52,-0.977,-0.298 (inactive),0.304 (inactive),0.408 (inactive)
COc1cccc(C[C@H]2C[C@@H](CO[Si](C(C)C)(C(C)C)C(C)C)N3C(=O)[C@]4(C(C)=O)O[C@]23[C@H]2C(=O)N(C)C(=O)[C@H]24)c1,0.0522 (inactive),0.459,-0.281,-3.12 (inactive),0.527 (inactive),0.139 (inactive)
Cc1ccc(F)cc1S(=O)(=O)N[C@@H]1CCN(C(=O)c2ccc(OC(C)C)cc2)C1,0.615 (inactive),0.805,-1.21,-5.21 (inactive),0.0079 (inactive),-0.303 (inactive)
CN(C)C(=O)[C@@]1(Cc2ccccc2N=[N+]=[N-])N=C(c2ccc(OCCCO)cc2)O[C@H]1c1ccccc1N=[N+]=[N-],0.976 (inactive),0.596,-2.32,-4.6 (inactive),0.0092 (inactive),0.398 (inactive)
C=CC[C@]1(C(=O)N2CCOCC2)N=C(c2ccc(OCCCO)cc2)O[C@H]1c1ccccc1CN=[N+]=[N-],0.349 (inactive),0.836,-2.33,-4.04 (inactive),-0.552 (inactive),-0.429 (inactive)
